PubChem BioAssay

These compounds were tested against Torsin-1A (Homo sapiens) (UniProt O14656) (assay: TOR1A wild-type binding on microarray – cell lysate, small-molecule microarray, lysate, 635/667 nm, primary screen (AID 1149)). Settings: COS7 hTOR1A-WT lysate, 635 nm fluorescence, higher = more signal.
Torsin-1A (Homo sapiens), sequence (O14656 whole entry, looked up): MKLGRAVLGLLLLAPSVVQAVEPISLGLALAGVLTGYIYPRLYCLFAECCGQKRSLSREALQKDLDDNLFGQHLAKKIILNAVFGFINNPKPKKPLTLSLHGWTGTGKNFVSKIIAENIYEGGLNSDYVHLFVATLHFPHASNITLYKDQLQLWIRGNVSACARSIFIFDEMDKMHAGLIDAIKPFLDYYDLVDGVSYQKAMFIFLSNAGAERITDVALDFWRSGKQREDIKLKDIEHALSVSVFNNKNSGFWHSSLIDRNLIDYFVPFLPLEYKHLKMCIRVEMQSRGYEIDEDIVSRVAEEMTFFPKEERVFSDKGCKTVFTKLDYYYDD

Structure (SMILES) | composite z-score
CN(C)C(=O)[C@]1(Cc2ccccc2N=[N+]=[N-])N=C(c2ccc(OCCCO)cc2)O[C@@H]1c1ccccc1 | -0.09
CCCCCC1=C2CNC(CCC)(C(=O)OC)C=C2C(C)C1=O (stereo not given) | -0.449
COCCOC(=O)N1C(=O)[C@@]2(c3cc(C#CCCO)ccc31)[C@H](C(=O)N1CCc3cc(OC)c(OC)cc3C1)[C@H]1C(=O)O[C@H](c3ccccc3)[C@H](c3ccccc3)N1[C@@H]2c1ccc(O)cc1 | 0.73
O=C(NCc1ccccc1)[C@@]1(Cc2ccccc2)N=C(c2ccc(OCCCO)cc2)O[C@H]1c1ccccc1 | 0.924
CC(C)c1ccc(NN2C(C(O)c3cc(C(F)(F)F)cc(C(F)(F)F)c3)C=CC3C(=O)N(c4ccccc4)C(=O)C32)cc1 (stereo not given) | -0.283
CN1C(=O)[C@]2(Cc3ccccc3)N=C(c3ccc(OCCCO)cc3)O[C@@H]2c2ccccc21 | 0.428
CC(C)(C)OC(=O)CC[C@]1(C(=O)NCC(O)CO)COC(c2ccc(OCCCO)cc2)=N1 (stereo not given in full) | 0.746
CCOC(=O)C[C@H]1[C@H](OC(=O)c2cc3ccccc3oc2=O)[C@@H](NC(=O)Cc2ccc(OC)cc2)c2cc(OCCCO)ccc2N1C(=O)c1ccccc1 | 0.388
COc1ccc(CCNC(=O)[C@@]2(Sc3ccc(C)cc3)CC(=O)N(C3CCCCC3)[C@@H]2c2ccc(CO)cc2I)cc1 | 0.333
COc1ccc(C(=O)O[C@H]2CC[C@]3(C)C4=C(CCC3C2(C)C)[C@]2(C)CC[C@H]([C@H](C)CCCC(C)C)[C@@]2(C)CC4)cc1 (stereo not given in full) | 0.344
CCOC(=O)C[C@H]1[C@H](OC(=O)Cc2ccc3c(c2)OCO3)[C@@H](NC(=O)c2ccc3ccccc3c2)c2cc(OCCCO)ccc2N1C(=O)c1ccccc1 | 0.0289
CCN(CC)c1ccc(N2CC=CC34O[C@@H]5/C=C\CCCOC(=O)C5[C@H]3C(=O)N(CCO)[C@@H]4C2=O)cc1 (stereo not given in full) | -1.53
C=CCNC(=O)[C@@H]1[C@H]2C(=O)O[C@H](c3ccccc3)[C@H](c3ccccc3)N2[C@H](c2ccccc2OCCO)[C@@]12C(=O)N(C(=O)OCCOC)c1ccc(C#CCNC(N)=O)cc12 | 0.186
O=C1C[C@]2(c3ccc([N+](=O)[O-])cc3)C(=O)N(CCN3CCOCC3)c3cc(CO)ccc3[C@H]2N1C1CCCCC1 | -0.489
CN1C(=O)C2C=CC(C(O)C3CC=CCC3)N(NC(=O)OC(C)(C)C)C2C1=O (stereo not given) | 0.665
COCCCNC(=O)C1N=C(c2ccc(OCCCO)cc2)N(c2ccccc2)O1 (stereo not given) | 0.777
C=C(COC)/C(=C/C[C@H](OC(=O)c1ccncc1)c1ccc(OCCO)cc1)c1cnc2ccccc2c1 | 1.27
C=CC[C@@]1(C(=O)N(C)C)N=C(c2ccc(OCCCO)cc2)O[C@@H]1c1ccccc1N=[N+]=[N-] | 0.722

Structure (SMILES) | composite z-score
C=CCOC(=O)[C@H]1[C@@H]2C(=O)O[C@@H](c3ccccc3)[C@@H](c3ccccc3)N2[C@@H](c2ccc(OCCOC(=O)[C@@H]3C[C@@H]4C(=O)N[C@@H](CCCC[N+](C)(C)C)C(=O)N4[C@@H]3c3ccc(O)cc3)cc2)[C@]12C(=O)Nc1ccccc12 | 1.67
O=C1NC(=O)C2C1C=CC(C(O)c1cccc3ccccc13)N2Nc1ccccn1 (stereo not given) | 0.16
COc1ccc(C(=O)Nc2cccc(CN3C(=O)[C@]4(O[C@H](CCO)[C@@H]([Si](C)(C)c5ccc(OC)cc5)[C@@H]4C)c4ccccc43)c2)cc1 | 0.271
COC(=O)c1c(CC[C@@H](CO)NC(=O)N2CCC[C@H]2Cn2cc(-c3ccccn3)nn2)oc(C(C)=O)c1C(=O)OC | 0.0323
C=CCN1C(=O)[C@]2(O[C@H](CCO)[C@@H]([Si](C)(C)c3ccc(OC)cc3)[C@@H]2C)c2cc(N3C(=O)c4cccc5cccc3c45)ccc21 | 1.13
O=C(NCc1ccccc1)[C@@]1(CCS(=O)(=O)c2ccccc2)N=C(c2ccc(OCCCO)cc2)O[C@H]1c1ccccc1 | 1.35
CC(C)C(=C=CC[C@@H](O)c1ccccc1OCCO)CCO | -0.502
O=C(NCC(F)(F)F)[C@@H]1c2ccccc2C(=O)N(C2CCCCC2)[C@H]1c1ccc(CO)cc1 | 0.252
CN1C(=O)C2C=CC(C(O)c3cccs3)N(Nc3ccccc3)C2C1=O (stereo not given) | 0.757
COc1cc2c(cc1O)C(C1CC1)N(Cc1cc3c(cc1Br)OCO3)CC2 (stereo not given) | -0.151
COCCOC(=O)N1C(=O)[C@@]2(c3cc(C#CCCO)ccc31)[C@H](c1ccc(OCCO)cc1)N1[C@H](c3ccccc3)[C@H](c3ccccc3)OC(=O)[C@H]1[C@@H]2C(=O)N1CCN(c2ncccn2)CC1 | 0.546
O=C1O[C@H](c2ccccc2)[C@H](c2ccccc2)N2[C@H]1[C@@H](C(=O)NC[C@H](O)c1ccccc1)[C@]1(C(=O)Nc3ccccc31)[C@H]2c1ccc(OCCO)cc1 | 1.55
O=C1c2ccccc2[C@](Cc2ccccc2I)(C(=O)NC2CC2)[C@H](c2ccc(CO)cc2)N1C1CCCCC1 | 0.414
CC(=O)NCCCC[C@@H]1NC(=O)[C@@H]2C[C@H](C(=O)NCCCCCCNC(=O)CS)[C@H](c3cccc(OCCO)c3)N2C1=O | 0.442
COCCOC(=O)N1C(=O)[C@@]2(c3cc(C#CC4=CCCCC4)ccc31)[C@H](C(=O)N1CCc3cc(OC)c(OC)cc3C1)[C@H]1C(=O)O[C@H](c3ccccc3)[C@H](c3ccccc3)N1[C@@H]2c1ccc(OCCO)cc1 | 0.304
COCCOC(=O)N1C(=O)[C@@]2(c3cc(C#CC4=CCCCC4)ccc31)[C@H](C(=O)Nc1nc3ccccc3s1)[C@H]1C(=O)O[C@H](c3ccccc3)[C@H](c3ccccc3)N1[C@@H]2c1ccccc1OCCO | 0.0595
COc1ccc(C(O)C2C=CC3C(=O)N(c4ccccc4)C(=O)C3N2Nc2ccc(C(C)C)cc2)cc1OCc1ccccc1 (stereo not given) | 0.385
